Tb PFK block: inhibitors of T. brucei phosphofructokinase; O15648; hit rate 0.17% among 330,000; T. brucei PFK, ADP-Glo luminescence; Potency, µM (doses to about 57.5 µM), for inactives: at the top dose activity, negative = inhibition, most hits filed as inhibitors;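 further: 0% = uninhibited 1x PFK enzyme wells and -100% = no-enzyme wells; nearly all actives have a fitted effect of over 60% in size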
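PFK 1.25 nM, F6P 0.5 mM, ATP 0.1 mM, 0.1 M TEA pH 8.0, 5 mM MgCl2, 0.01% Tween20, 0.1% BSA; 45 min RT. ADP-Glo readout. qHTS titration up to 57 uM; curves fitted, compounds curve-classed.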
Pin1 inh: human Pin1 inhibition; Pin1 FP peptide displacement, HiFluor488, 10 min; AID 504891; hit rate 0.009% among 390,000; Potency, µM (highest dose often 115 µM), without a hit: at the highest dose activity, negative = inhibition, usual class: inhibitors; active means well fitted inhibition curve with a large enough effect in the polarisation, with a control signal flat, not every such curve was filed as active; inconclusive means small, poorly fitted or top-dose-only effect, or effect the other way, or a change in a side signal; inactive means no such curve, though single readings can be large or run the other way; the % refers to the polarisation; further: on the % scale 0 is the no-effect control and ±100 the full control effect
VDR inhibitor: blocks the human vitamin D receptor; Potency, µM, for the others: max response, negative = inhibition, most hits filed as inhibitors; P11473; VDR-SRC2-3 peptide fluorescence polarization, 2 h; hit rate 0.93% among 400,000; AID 504847; further: on the % scale 0 is the no-effect control and ±100 the full control effect
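Fluorescence polarization assay of small-molecule disruption of VDR binding to coregulator peptide SRC2-3. Compounds and controls pin-transferred, then read after 2 h incubation at ambient room temperature.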
TDP1 inh: TDP1 (human) enzyme inhibition | hit rate 0.28% among 350,000 | Potency, µM (highest dose often 130 µM), inactives show at the top dose activity change, negative = inhibition, usual class: inhibitors | AID 485290 | recombinant TDP1, AlphaScreen DNA substrate cleavage; further: on the % scale 0 is the no-effect control and ±100 the full control effect; nearly all actives have a fitted effect of over 40% in size
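Steps: enzyme plus compound, 15 min RT; add biotin/phosphotyrosine-FITC oligonucleotide (15 nM final), react 5 min; add donor/acceptor beads (10 ug/ml final), 10 min; read AlphaScreen. Tdp1 at 1 nM final.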
S-ASM inh: human S-ASM enzyme inhibition | P17405 | placental ASM, HMU-PC fluorogenic substrate, 60 min | Potency, µM (doses to about 57.5 µM), for the others: top-dose activity change, negative = inhibition, usual class: inhibitors | hit rate 0.006% among 340,000
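Human placenta-derived ASM preincubated with compound 10 min at room temperature, then reacted with 9 uM (final) fluorogenic HMU-PC substrate for 60 min at 37 C. Stop solution raises pH to 10; fluorescence read at Ex 386/Em 447 nm.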
PLK1 PBD inh: blocks phosphopeptide binding to human PLK1 polo-box domain; P53350; Plk1 PBD binding of FITC phosphopeptide, fluorescence polarization; Potency, µM, for the others: max response, negative = inhibition, hits mostly inhibitors; hit rate 2.8% among 360,000; AID 720504; further: series mostly up to about 57 µM; on the % scale 0 is the no-effect control and ±100 the full control effect; nearly all actives have a fitted effect of over 65% in size
Target sequence (P53350 whole entry, looked up, the tested form may be a part): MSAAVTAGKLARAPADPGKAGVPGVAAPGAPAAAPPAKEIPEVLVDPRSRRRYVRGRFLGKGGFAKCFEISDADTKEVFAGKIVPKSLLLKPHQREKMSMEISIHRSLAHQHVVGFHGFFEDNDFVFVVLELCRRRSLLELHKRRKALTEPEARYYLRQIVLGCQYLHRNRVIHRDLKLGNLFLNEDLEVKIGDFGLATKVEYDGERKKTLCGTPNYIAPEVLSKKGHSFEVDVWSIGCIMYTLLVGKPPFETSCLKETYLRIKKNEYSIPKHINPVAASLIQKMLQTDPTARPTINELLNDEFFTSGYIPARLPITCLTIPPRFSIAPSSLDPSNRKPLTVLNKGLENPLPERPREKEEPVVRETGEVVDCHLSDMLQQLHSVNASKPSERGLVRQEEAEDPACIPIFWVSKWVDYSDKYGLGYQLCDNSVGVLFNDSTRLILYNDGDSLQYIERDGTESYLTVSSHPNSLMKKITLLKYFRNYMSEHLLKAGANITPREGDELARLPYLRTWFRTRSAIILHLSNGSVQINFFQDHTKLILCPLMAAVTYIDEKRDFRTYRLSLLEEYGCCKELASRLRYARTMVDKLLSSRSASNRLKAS
Starred values were filed as active, the others as inactive; ? = inconclusive; / = no result shown; [ ] = remark or other dose. Rows were chosen to be rich in hits. Some 3.1% of all compounds tested hit in one or more screens of this group. Unless noted, the call rests on the fitted dose curve; in most records, active means well fitted curve in the direction sought with a large enough effect; inconclusive means small, poorly fitted or top-dose-only effect, or another doubt; inactive means no such curve, though single readings can be large; an effect the other way counts as inactive or inconclusive. Potency means the concentration at half of the fitted maximal effect.

SMILES	Tb PFK block	Pin1 inh	VDR inhibitor	TDP1 inh	S-ASM inh	PLK1 PBD inh
Cc1ccc(S(=O)(=O)N2CCCCC2)cc1NC(=O)COC(=O)C1CC2C=CC1C2 (stereo unspecified)	-1.1%	4.2%	-1.0%	2.7%	-0.1%	0.0%
CCCCCCNC(=O)c1cc(-c2ccco2)nc2ccccc12	-24.4%	-30.2%	?	-7.7%	105.2%	26.7µM*
COc1cc(C=O)ccc1Oc1nc(Nc2ccc(F)cc2F)nc(N2CCOCC2)n1	?	7.4%	-23.9%	4.9%	-3.7%	21.2µM*
O=C(NCCc1ccccc1)N1c2ccccc2Sc2ccccc21	6.8%[0.46 µM]	?	?	-2.0%	-8.0%	23.8µM*
O=[N+]([O-])c1ccc(CSc2ncnc3c2ncn3C2OC(CO)C(O)C2O)cc1 (stereo unspecified)	/	/	/	14.6%	/	/
CCOCc1nnc(NC(=O)c2c(-c3ccccc3)noc2C)s1	-21.7%	-6.9%	?	1.9%	5.4%	29.9µM*
CN(C)c1cccc(-c2ncnc(N3CCC(C(N)=O)CC3)n2)c1	/	-22.7%	/	/	/	/
O=C1N/C(=N/O)S/C1=C/c1cccnc1	-7.5%	-1.4%	-20.1%	10.1%	3.7%	23.8µM*
O=[N+]([O-])c1ccc(Sc2cccc3cccnc23)c([N+](=O)[O-])c1	-4.5%	-3.7%	?	9.1%	-10.8%	6.7µM*
CCOC(=S)N/C(=N\S(=O)(=O)c1ccccc1)c1ccccc1	-0.2%	-6.7%	-29.1%	0.0%	1.4%	18.9µM*
CS(=O)(=O)N(CC(=O)NC1CCCCC1)Cc1ccc(F)cc1	-3.5%	0.6%	2.1%	0.0%	-7.4%	-15.8%
COc1ccc(C2=Nn3c(nnc3-c3cccc(OC)c3)SC2)cc1	/	1.4%	/	15.0%	/	/
COc1cccc(-c2cncnc2Nc2ccc(F)cc2)c1	/	/	50.1µM*	/	/	/
Cc1cc(C)c(NC(=O)c2cc(S(=O)(=O)N3CCOCC3)ccc2F)c(C)c1	-3.8%	-9.0%	?	1.1%	0.0%	10.6µM*
CC(=O)c1ccc(N2CCN(C(=O)C3CCCN(S(=O)(=O)c4c(C)[nH]c(=O)[nH]c4=O)C3)CC2)cc1 (stereo unspecified)	1.5%	3.6%	?	-2.5%	0.1%	15µM*
O=C(CC(Sc1ccc(Br)cc1)C(=O)O)c1ccc(F)cc1 (stereo unspecified)	13.8%	-20.0%	12.6µM*	/	-0.4%	?
Cc1cc(C)cc(NC2=CC(c3cccc(F)c3)N(c3cc(C)cc(C)c3)C2=O)c1 (stereo unspecified)	/	5.0%	-26.6%	-1.9%	/	/
CCN(CC)C(=O)Cc1c(OC)ccc2cc(Br)ccc12	-0.2%	-3.0%	?	-1.2%	3.0%	1.4%
Cc1ccc(NC(=O)c2cc(S(=O)(=O)N3CCOCC3)ccc2F)c(C)c1	-1.3%	-3.0%	-6.6%	1.0%	-4.2%	-14.6%
CCN(C(=O)CN1C(=O)S/C(=C\c2ccc(F)cc2)C1=O)C1CCS(=O)(=O)C1 (stereo unspecified)	1.1%	0.3%	-6.5%	7.7%	-0.7%	29.9µM*
CCNc1ccc(C(=O)OCC(=O)N2CCCC2)cc1[N+](=O)[O-]	0.8%	0.2%	?	5.3%	-2.4%	26.7µM*
CCOc1ccc(-c2cc(N)n(S(=O)(=O)c3ccc(OC)cc3)n2)cc1	1.6%	7.1%	1.8%	0.0%	-2.7%	5.8%
Cc1ccc(S(=O)(=O)N2CCc3nc(-c4ccccc4)c4c(c3C2)CO[C@@H](C)C4)cc1	/	/	/	11.9%[12.3 µM]	/	/
COC(=O)c1c(NC(=O)C2COc3ccccc3O2)sc2c1CCN(C(C)=O)C2 (stereo unspecified)	-0.8%	11.1%	11.2%	7.9%	-16.2%	8.0%
Cc1ccc(C)c(Nc2nc(NCc3ccco3)nc3nccnc23)c1	/	9.6%	-17.7%	-15.9%	/	/
CCOC(=O)c1ccc(NC(=O)CN2C(=O)c3cccnc3Sc3ccccc32)cc1	/	6.3%	14.4%	7.1%	/	/
CCc1ccccc1NC(=O)Cc1ccc(-n2cccc2)cc1	-1.8%	22.4%	?	5.5%	-2.3%	7.52µM*

From PubChem BioAssay
